Pf growth 96h – Primary qHTS for delayed death inhibitors of the malarial parasite plastid, 96 hour incubation; AID 504834, 2011; 320,000 compounds, 6.9% hits; Potency, µM (top dose mostly 28.7 µM), actives largely listed as inhibitors; P. falciparum luciferase reporter growth, 96 h
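Compounds incubated with erythrocytes infected by luciferase-expressing P. falciparum (2% hematocrit, 0.05% parasitemia final) for 96 hours, 37 C in 5% CO2. Growth inhibition scored as decreased luciferase luminescence.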
Giardia FBPA inh – qHTS Assay for Inhibitors of Fructose-1,6-bisphosphate Aldolase from Giardia Lamblia | A8B2U2 | purified Giardia FBPA | Potency, µM (titrated, usually from 59.6 µM), most hits filed as inhibitors | 290,000 compounds, 0.71% hits | AID 2451, 2010; also: nearly all actives have a fitted effect of over 55% in size
Target sequence (A8B2U2 whole entry, looked up): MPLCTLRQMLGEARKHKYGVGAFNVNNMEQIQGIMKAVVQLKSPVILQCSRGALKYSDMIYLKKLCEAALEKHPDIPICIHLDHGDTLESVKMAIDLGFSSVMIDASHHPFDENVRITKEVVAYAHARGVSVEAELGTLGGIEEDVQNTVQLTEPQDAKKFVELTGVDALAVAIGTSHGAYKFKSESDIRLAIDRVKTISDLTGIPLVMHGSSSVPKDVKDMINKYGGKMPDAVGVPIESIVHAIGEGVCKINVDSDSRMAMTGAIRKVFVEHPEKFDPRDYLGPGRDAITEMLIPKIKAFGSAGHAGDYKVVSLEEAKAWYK
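40 nM FBPA preincubated 10 min at RT with compound (up to 57.5 uM final), then substrate plus GAPDH/TPI/NAD/arsenate coupling and diaphorase/resazurin added. Fluorescence read after 20 min at RT, 525/598 nm.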
Shiga toxin inh – A qHTS for Small Molecule Inhibitors of Shiga Toxin | Vero cells, Shiga toxin protein synthesis inhibition reporter | inhibition, % at 38.7 µM | 290,000 compounds, 9.2% hits | AID 2315, 2010; in the data active = inhibition mostly above about 28%, no sharp cut-off; inactive = mostly below about 43%
Pf growth 48h – Primary qHTS for delayed death inhibitors of the malarial parasite plastid, 48 hour incubation. AID 504832, 2011. P. falciparum luciferase growth in erythrocytes, 48 h. 310,000 compounds, 5.9% hits. Potency, µM (titrated, usually from 28.7 µM), hits mostly inhibitors
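Luciferase-expressing P. falciparum in infected erythrocytes (2% hematocrit, 0.1% parasitemia final) in RPMI 1640/0.5% Albumax were exposed to compound for 48 hours at 37 C, 5% CO2; growth read as luminescence.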
NS1 function inh – qHTS Assay for Inhibitors of Influenza NS1 Protein Function | AID 2326, 2010 | 270,000 compounds, 0.4% hits | Potency, µM (highest dose often 46.1 µM); calls by dose curve; also: actives are rising curves; nearly all actives have a fitted effect of over 50% in size
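OD600 was taken as the measure of yeast growth restored by compound in an NS1-expressing S. cerevisiae strain. Cells had been washed out of glucose medium and diluted 1:100 into galactose -URA medium, pH 6.0.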
Cycloheximide cs – Cycloheximide Counterscreen for Small Molecule Inhibitors of Shiga Toxin; 300,000 compounds, 12% hits; max response, %; cell reporter, cycloheximide protein synthesis inhibition counterscreen; in the data active = max response mostly above about 13%, no sharp cut-off; inactive = mostly below about 14%; also: read at 38.3 µM for the half of the compounds with a filed dose
A number is an active result; n = inactive; u = inconclusive; x = no result shown; + = active, no number. An excerpt weighted towards active compounds, which were near 21% of everything screened. Unless noted, calls follow the shape of the dose curve; as a rule, active = well fitted curve in the direction sought with a large enough effect; inconclusive = small, poorly fitted or top-dose-only effect, or another doubt; inactive = no such curve, though single readings can be large; an effect the other way counts as inactive or inconclusive.

SMILES | Pf growth 96h | Giardia FBPA inh | Shiga toxin inh | Pf growth 48h | NS1 function inh | Cycloheximide cs
COc1cc(/C=N/NC(=O)c2ccc3c(c2)OCCO3)c(Br)c(Br)c1O | n | x | n | n | n | 31.9
O=C1c2ccccc2C(=O)C1(CO)c1ccc(OC(F)F)cc1 | n | n | 27 | 12µM | n | 53
O=C(CSc1ncn[nH]1)Nc1c(F)cc(F)cc1Br | x | n | n | n | n | n
Nc1ccc2c(c1)C(=O)c1ccccc1C2=O | n | x | x | n | x | x
CCc1ccccc1-n1c(SCC(=O)Nc2ccc3c(c2)OCCO3)nc2[nH]ncc2c1=O | n | n | 112 | n | n | 53
COC(=O)c1cc(NC(=O)c2cc(-c3ccc(C(F)(F)F)cc3)oc2C(F)(F)F)ccc1N1CCOCC1 | 1.5µM | n | n | 2.1µM | u | n
C=CCCCCCCCCC(=O)O | n | n | n | n | x | n
O=C(c1ccc(Cl)c(S(=O)(=O)N2CCOCC2)c1)N1CCN(c2ccccn2)CC1 | 12µM | x | x | 12µM | x | x
OC(CN1CCOCC1)Cn1c2ccccc2c2ccccc21 (centres undefined) | n | n | n | u | n | n
CCCc1nn(C)c(C(=O)Nc2cccc(C)c2)c1Cl | n | n | 55 | n | n | 58
C=Cc1ccc(Cn2nc(-c3ccc(C)cc3)ccc2=O)cc1 | n | n | n | n | n | n
O=C(NCc1ccccc1)c1ccc(N2CCC3(CC2)CC(c2ccccc2)=NO3)c([N+](=O)[O-])c1 | u | n | n | u | n | n
O=S(=O)(Nc1cccc2cccnc12)c1cccs1 | x | x | n | x | x | 20.1
O=C(NC1CCCC1)C(c1ccc(F)cc1)N(Cc1ccc(F)cc1)C(=O)c1ccn[nH]1 (centres undefined) | n | n | n | n | n | n
COc1ccc(S(=O)(=O)N2CCOCC2)cc1NC(=O)CN1C(=O)NC(C)(C2CC2)C1=O (centres undefined) | n | x | x | n | x | x
CCOc1ccc2nc(SCc3ccc(C(=O)OC)o3)[nH]c2c1 | n | n | 43.9 | n | n | 27.9
Cc1nn(C)c(C)c1CN(C)C(=O)c1cc2n(n1)C(C(F)(F)F)CC(c1cccs1)N2 (centres undefined) | 9.3µM | n | n | u | n | n
Cc1cccnc1NC(=O)c1ccc(NS(=O)(=O)/C=C/c2ccccc2)cc1 | n | x | x | u | x | x
Cc1nc2cc(NC(=O)CCS(=O)(=O)c3ccccc3)ccc2s1 | n | n | 58.0 | n | n | 37.2
Cc1ccccc1C(=O)NC(=S)Nc1ccccc1C(F)(F)F | u | n | n | n | n | n
CNC(=O)/C(C#N)=C/c1c(N2CCCCCC2)nc2c(C)cccn2c1=O | u | n | n | u | n | n
Cc1ccc(C(=O)N2CCC(N3CCC(C(=O)N4CCOCC4)CC3)CC2)cc1C | u | n | n | u | n | n
CCC[n+]1cn(/C(C(=S)Nc2cccc(Cl)c2C)=C(/[O-])c2ccc(OC)c(OC)c2)c2ccccc21 | u | n | n | u | x | n
O=C(Nc1ccc([N+](=O)[O-])cn1)c1cccnc1 | n | n | x | n | n | n
COc1cccc(Nc2ncnc3sc(C)cc23)c1 | n | x | 75 | u | n | 41
SMILES | Pf growth 96h | Giardia FBPA inh | Shiga toxin inh | Pf growth 48h | NS1 function inh | Cycloheximide cs
O=C(NCc1ccco1)c1ccc(Cl)c(S(=O)(=O)N2CCOCC2)c1 | x | n | n | 2.3µM | n | n
CN(C)c1ncc2nc(-c3cc(F)cc(F)c3)c(=O)n(C3CC3)c2n1 | x | n | x | x | x | x
COC(=O)c1ccc(COc2ccccc2/C=C(\C#N)C(=O)Nc2ccc(C)cc2)cc1 | n | n | 99.4 | n | n | 86.6
Cc1nc(CC(=O)Nc2nc(C(C)(C)C)cs2)cs1 | n | n | 88 | n | n | n
FC(F)(F)Oc1ccc(Nc2nc3ccccc3o2)cc1 | u | n | 76.8 | n | n | 33.1
CC(=O)c1ccc(Nc2nc(=O)c3cccnc3s2)cc1 | x | n | 70 | n | n | 39
CS(=O)(=O)N1CCC[C@@]2(CCN(Cc3nccs3)C2)C1 | x | n | x | x | x | x
COc1ccccc1NC(=O)c1cc(-c2cc(OC)c(OC)c(OC)c2)nc2ccccc12 | u | n | n | 4.7µM | n | n
CCOC(=O)[C@@H]1[C@H]2COc3cc(OC)ccc3[C@@H]2N2C(=O)N(c3cccc(Cl)c3)C(=O)[C@]12C | u | n | n | u | n | n
COc1ccc(-c2cc(=O)c(C(=O)c3ccc(C)cc3)n[nH]2)cc1 | n | n | n | n | x | n
CC(C)CNC(=O)COc1ccccc1[N+](=O)[O-] | n | n | n | n | n | n
CCOC(=O)c1cc(NCc2cccs2)ccc1N1CCOCC1 | 1.5µM | n | n | n | n | n
CCOc1ccc(/C=N/NC(=O)Cc2cccs2)cc1 | n | n | 91 | n | n | 44
COc1ccccc1C(=O)NNC(=O)c1cccc(C)c1 | u | n | x | n | n | 23.5
COc1ccc(OC)c(NC(=O)/C=C/c2ccccc2[N+](=O)[O-])c1 | n | n | n | n | n | n
O=C(/C=C/c1ccccc1)c1ccccc1 | u | n | 125 | n | n | 45
C=CCN(c1ccccc1)S(=O)(=O)c1cccc(C(=O)N2CC(C)CC(C)C2)c1 (centres undefined) | u | x | n | u | n | n
Cc1ccc(N2CC(C(=O)Nc3ccc(S(=O)(=O)NCC4CCCO4)cc3)CC2=O)cc1C (centres undefined) | n | n | n | n | n | n
Cc1ccc(S(=O)(=O)NCc2csc(C)n2)cc1 | u | n | n | n | n | n
CSCc1ccc(C(=O)NCCSc2ccc(Br)cc2)cc1 | n | x | 103 | n | n | 55
CC[C@H](C)[C@H](NC(=O)[C@H](C)NC(=O)[C@H](CC(N)=O)NC(=O)[C@H](CCCCN)NC(=O)[C@H](Cc1ccccc1)NC(=O)[C@H](CC(C)C)NC(=O)[C@@H](NC(=O)[C@@H](NC(=O)[C@H](CC(C)C)NC(=O)[C@@H]1CCCN1C(=O)[C@@H](NC(=O)[C@H](CCC(N)=O)NC(=O)[C@H](CO)NC(=O)[C@H](CCCCN)NC(=O)[C@H](CCC(=O)O)NC(=O)[C@H](CO)NC(=O)[C@@H](NC(=O)[C@H](CCSC)NC(=O)[C@H](Cc1ccccc1)NC(=O)CNC(=O)CNC(=O)[C@@H](N)Cc1ccc(O)cc1)[C@@H](C)O)[C@@H](C)O)C(C)C)[C@@H](C)O)C(=O)N[C@H](C(=O)N[C@@H](CCCCN)C(=O)N[C@@H](CC(N)=O)C(=O)N[C@@H](C)C(=O)N[C@@H](Cc1ccc(O)cc1)C(=O)N[C@@H](CCCCN)C(=O)N[C@@H](CCCCN)C(=O)NCC(=O)N[C@@H](CCC(=O)O)C(=O)O)[C@@H](C)CC | x | n | n | x | x | n
Cn1c(=O)c2c(ncn2C[C@@H](O)CO)n(C)c1=O | n | n | x | n | x | x
OC(c1ccccc1)(c1ccc(F)cc1)C(c1ccccc1)N1CCOCC1 (centres undefined) | 6.6µM | x | n | n | n | n
CC(=O)Nc1ccc2c(c1)C(=O)N(c1ccc(C)cc1)C2=O | n | n | + | x | n | 51.3
CCCN1CCN(CCCNC(=O)c2cc3c(=O)oc4ccc(C)cc4c3s2)CC1 | u | x | n | n | n | n
Cc1ccccc1NC(=O)OCc1cn(-c2ccc(Cl)cc2)nn1 | n | n | n | n | n | n
CCn1ccc(C(=O)Nc2ccccc2Cl)n1 | n | n | 63 | n | n | 41
COCC(=O)N1CCC(Oc2ccc(C(=O)NC3Cc4ccccc4C3)cc2)CC1 | 10µM | x | 55 | n | n | 27
O=C(c1cccc(Cl)c1)N1CCCc2ccccc21 | n | n | x | n | n | n
